Source: ChEMBL document CHEMBL1201862, “PubChem BioAssay data set” (2004)
About 2,100 (0.53%) of roughly 400,000 compounds were called active. Not shown: some 14% with an inconclusive outcome. The sample holds actives, similar compounds and a random draw of the others, so the mix is not that of the screen. The rule behind the calls is not given here.

molecular target: Ataxin-2 (Homo sapiens) (UniProt Q99700); assay: qHTS for Inhibitors of ATXN expression.; format: functional
Sequence (Q99700 whole entry): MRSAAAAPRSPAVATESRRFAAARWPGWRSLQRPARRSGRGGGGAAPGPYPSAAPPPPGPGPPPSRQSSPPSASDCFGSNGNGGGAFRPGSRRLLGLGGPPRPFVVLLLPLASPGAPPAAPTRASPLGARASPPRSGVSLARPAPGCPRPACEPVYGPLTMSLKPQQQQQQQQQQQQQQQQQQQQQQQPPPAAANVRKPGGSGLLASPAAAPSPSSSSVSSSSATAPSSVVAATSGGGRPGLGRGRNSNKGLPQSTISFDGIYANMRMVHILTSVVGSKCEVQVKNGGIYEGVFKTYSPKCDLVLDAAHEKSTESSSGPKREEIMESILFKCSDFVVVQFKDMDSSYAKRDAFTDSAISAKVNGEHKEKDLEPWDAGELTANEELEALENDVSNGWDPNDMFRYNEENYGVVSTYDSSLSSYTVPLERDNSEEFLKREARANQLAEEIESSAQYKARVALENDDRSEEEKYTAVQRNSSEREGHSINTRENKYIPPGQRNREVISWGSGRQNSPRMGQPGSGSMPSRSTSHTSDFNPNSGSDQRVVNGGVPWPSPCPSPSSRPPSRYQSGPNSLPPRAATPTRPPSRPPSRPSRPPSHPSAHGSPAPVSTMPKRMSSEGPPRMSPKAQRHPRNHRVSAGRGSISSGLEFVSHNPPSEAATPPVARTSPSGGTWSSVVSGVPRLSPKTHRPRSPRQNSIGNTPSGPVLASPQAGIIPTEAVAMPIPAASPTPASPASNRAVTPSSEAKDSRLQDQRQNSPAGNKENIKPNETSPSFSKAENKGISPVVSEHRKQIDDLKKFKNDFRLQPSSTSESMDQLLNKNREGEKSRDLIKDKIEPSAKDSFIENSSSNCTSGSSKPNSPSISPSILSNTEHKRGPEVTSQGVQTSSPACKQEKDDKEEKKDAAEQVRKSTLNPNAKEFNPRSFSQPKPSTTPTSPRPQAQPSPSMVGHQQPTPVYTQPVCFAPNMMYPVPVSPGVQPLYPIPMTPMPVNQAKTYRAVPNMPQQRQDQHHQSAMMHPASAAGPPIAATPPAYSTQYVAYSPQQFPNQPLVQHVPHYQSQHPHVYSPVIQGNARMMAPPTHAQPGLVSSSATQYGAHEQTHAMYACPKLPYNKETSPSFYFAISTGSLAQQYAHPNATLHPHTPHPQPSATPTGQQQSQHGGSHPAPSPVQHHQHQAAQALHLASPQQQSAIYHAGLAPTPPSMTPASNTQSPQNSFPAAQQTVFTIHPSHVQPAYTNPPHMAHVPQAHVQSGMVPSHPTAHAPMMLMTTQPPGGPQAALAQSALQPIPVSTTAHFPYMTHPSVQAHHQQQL

Compound	Potency
Cc1c2c(n3c(nc4ccccc43)c1C#N)N(CCN1CCOCC1)CC2	inactive
Cc1ccc(C2=CC(c3ccc(C)cc3)n3ncnc3N2)cc1 (stereo not drawn)	inactive
CC(C)(C)c1ccc(C(=O)N2CCC(=O)N(C(COCc3ccccc3)Cc3ccccc3)CC2)cc1 (stereo not drawn)	28.2 µM (active)
COCCCN=C(S)Nc1ccc2nc(N3CCOCC3)cc(C)c2c1	inactive
COc1cccc(NC(=O)CN(C)C(=O)[C@@H]2CCCN2C(=O)c2cccs2)c1	inactive
CN1CCN(S(=O)(=O)c2ccc(Sc3nnnn3-c3ccccc3)c([N+](=O)[O-])c2)CC1	39.8 µM (active)
Cn1c(-c2c(N)n(C3CCCC3)c3nc4ccccc4nc23)nc2ccccc21	inactive
Cc1cc(S(=O)(=O)c2cc3ccc(O)c(C)c3oc2=O)ccc1F	inactive
O=C(Cn1c(C(F)(F)F)nc2ccccc21)Nc1ccccc1C(=O)O	inactive
CCCCOCCCNC(=O)C[C@@H]1C[C@@]2(C(=O)OC)CCCCC=C2N(CCC2=CCCCC2)C1=O	35.5 µM (active)
CCOC(=O)N1CCN(c2nc(-c3ccccc3)c3ccccc3n2)CC1	inactive
Cn1c(N)c(C(=O)COC(=O)c2ccccc2C(=O)c2ccc(Cl)c([N+](=O)[O-])c2)c(=O)n(C)c1=O	20 µM (active)
CC(=O)Oc1ccc(OC(C)=O)c(SCCCCCCl)c1	inactive
COc1ccc(CCNC(=O)COC(=O)C2CC2C)cc1OC (stereo not drawn)	inactive
Nc1c(C(=O)CSc2ncccn2)c(=O)[nH]c(=O)n1C1CC1	inactive
O=c1oc2c(CN3CCN(CCO)CC3)c(O)ccc2cc1-c1ccccn1	inactive
C=C1C(=O)O[C@@H]2C[C@@H](C)[C@@H]3C=CC(=O)[C@@]3(C)[C@@H](OC(C)=O)[C@H]12	8.91 µM (active)
CC1CCN(c2nnc(-c3ccccc3)c3ccccc23)CC1	inactive
O=C1NC(=S)S/C1=C/c1ccc(N2CCOCC2)o1	10 µM (active)
CC(=O)Oc1c(-c2ccc(Br)o2)oc2ccccc2c1=O	inactive
O=C(c1ccc(Br)cc1)C(CN1CCOCC1)c1ccccc1 (stereo not drawn)	29.9 µM (active)
COc1cc(C(=O)Nc2ccn(C)n2)ccc1OC(F)F	inactive
CN(C)c1ccccc1-c1cc(NC=O)c2ncc(-c3cccc(C(F)(F)F)c3)n2c1	inactive
N#Cc1c2c(c(NCCOCCO)n3c1nc1ccccc13)CCCC2	inactive
CCOC(=O)CNS(=O)(=O)c1ccc2c3c(cccc13)C(=O)N2CC	inactive
O=C(CCl)Nc1cccc2ncccc12	31.6 µM (active)
O=c1c2ccccc2nc(/C=C/c2ccc([N+](=O)[O-])o2)n1CCCO	15.8 µM (active)
O=[N+]([O-])c1ccc(Cc2nnc(O)c3ccccc23)cc1	inactive
